# Screens: PubChem, National Center for Advancing Translational Sciences (NCATS)
# TDP1 cell CPT: qHTS for Inhibitors of human tyrosyl-DNA phosphodiesterase 1 (TDP1): qHTS in cells in presence of CPT; chicken DT40 Tdp1-/-;hTDP1 cells + 20 nM CPT, ATP luminescence, 48 h; Potency, µM (doses to about 46.2 µM), for the others: at the highest dose activity change, negative = growth inhibition, actives largely listed as inhibitors; 420,000 compounds, 12% hits; further: potency means the concentration at half of the fitted maximal effect; nearly all actives have a fitted effect of over 55% in size
#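 Chicken DT40 Tdp1-/- cells complemented with human TDP1, 400 cells/well, exposed to compounds plus 20 nM camptothecin for at least 48 h at 37 C; viability read as ATP content by CellTiter-Glo luminescence.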
# DT40 TDP1 no CPT: qHTS for Inhibitors of human tyrosyl-DNA phosphodiesterase 1 (TDP1): qHTS in cells in absence of CPT; DT40 Tdp1-/- hTDP1 cells, no CPT, ATP luminescence, 48 h; Potency, µM (titrated, usually from 46.2 µM), for the others: top-dose activity change, negative = growth inhibition, usual class: inhibitors; 420,000 compounds, 15% hits; AID 686978, 2013; further: potency means the concentration at half of the fitted maximal effect; nearly all actives have a fitted effect of over 55% in size
#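 Chicken DT40 Tdp1-/- cells stably complemented with human TDP1 were seeded at 400 cells/well with DMSO in place of 20 nM camptothecin. After compound pinning, cells grew at least 48 hr at 37 °C; viability read by CellTiter-Glo luminescence.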
# ALOX12 inh: Primary qHTS assay for inhibitors of human arachidonate 12S-lipoxygenase (ALOX12): Round 2; Polyunsaturated fatty acid lipoxygenase ALOX12 (Homo sapiens), P18054; AID 1671190, 2021; purified 12hLO, xylenol orange hydroperoxide absorbance; 580,000 compounds, 1.1% hits; Potency, µM (titrated, usually from 108 µM), for inactives: at the top dose activity change, negative = inhibition, hits mostly inhibitors; further: potency means the concentration at half of the fitted maximal effect
# Target sequence (P18054 whole entry, looked up): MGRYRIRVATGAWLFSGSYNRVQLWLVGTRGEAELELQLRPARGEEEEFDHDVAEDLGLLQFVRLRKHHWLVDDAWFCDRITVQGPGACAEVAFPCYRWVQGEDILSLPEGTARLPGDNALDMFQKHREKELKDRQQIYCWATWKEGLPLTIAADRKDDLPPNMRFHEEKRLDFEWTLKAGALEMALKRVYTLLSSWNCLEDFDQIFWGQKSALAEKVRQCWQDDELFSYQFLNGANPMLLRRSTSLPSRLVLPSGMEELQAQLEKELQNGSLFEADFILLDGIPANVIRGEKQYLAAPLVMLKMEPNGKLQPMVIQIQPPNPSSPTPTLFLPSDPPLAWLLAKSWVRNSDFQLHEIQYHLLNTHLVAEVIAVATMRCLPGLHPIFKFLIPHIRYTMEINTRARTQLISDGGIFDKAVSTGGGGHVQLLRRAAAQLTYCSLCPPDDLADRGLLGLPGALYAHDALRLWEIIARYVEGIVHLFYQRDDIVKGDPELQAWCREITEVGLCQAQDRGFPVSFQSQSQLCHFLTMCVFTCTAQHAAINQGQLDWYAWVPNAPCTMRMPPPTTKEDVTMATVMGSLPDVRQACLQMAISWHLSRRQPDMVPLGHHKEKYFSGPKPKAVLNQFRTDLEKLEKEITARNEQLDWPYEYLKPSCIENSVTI
#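 Hydroperoxide product was detected by ferrous iron/xylenol orange as the 573 to 405 nm absorbance ratio. Arachidonic acid at 40 uM (final) was turned over for 30 min at room temperature by 150 nM human 12hLO, pH 7.0 Hepes buffer, after 15 min compound preincubation.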
# IL-1B inflam inh: qHTS for Inhibitors of Inflammasome Signaling: IL-1-beta AlphaLISA Primary Screen. THP-1 LPS/ATP IL-1B secretion, AlphaLISA, 16 h; hits give low values. activity change, % at 57.5 µM. 360,000 compounds, 4.7% hits. AID 743279, 2014; in the data active means activity change below about -50%; inconclusive means mostly about -30% to -49%
#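 THP-1 cells pretreated 1 hr with compounds (up to 57.5 uM final), then stimulated with LPS (250 ng/mL final) plus ATP (1.25 mM final); secreted IL-1B measured by AlphaLISA after 16 hr, decreased signal indicating inhibition.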
# HT1080-NT tox: qHTS for induction of synthetic lethality in tumor cells producing 2HG: qHTS for the HT-1080-NT fibrosarcoma cell line. HT-1080-NT fibrosarcoma viability, CellTiter-Glo ATP luminescence, 48 h. Potency, µM (titrated, usually from 46.1 µM), without a hit: at the highest dose activity, negative = less viability, actives largely listed as cytotoxic. 360,000 compounds, 1.6% hits. AID 686970, 2013;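 further: NT is the 2HG producing partner of a matched IDH1 knockdown line; potency means the concentration at half of the fitted maximal effect; 0% = DMSO-treated cells and -100% = media-only wells without cells; nearly all actives have a fitted effect of over 55% in size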
#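 Toxicity toward the 2HG-producing NT line was scored as %Activity, normalised to DMSO and no-cell wells, from CellTiter-Glo luminescence after 48 hours' treatment.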
# HT1080 IDH1KD tx: qHTS for induction of synthetic lethality in tumor cells producing 2HG: qHTS for the HT-1080-IDH1KD cell line; HT-1080 IDH1 knockdown viability, ATP luminescence, 48 h; Potency, µM (series often up to 46.1 µM), for the others: at the top dose activity, negative = toxicity, actives largely listed as cytotoxic; 360,000 compounds, 2% hits; AID 686971, 2013;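 further: potency means the concentration at half of the fitted maximal effect; 0% = DMSO wells and -100% = cell-free medium wells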
#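 Using the IDH1-knockdown HT-1080 line run in the same batch and compound series as the NT line, viability after 48 h at 37 °C was determined by CellTiter-Glo luminescence and expressed as % activity.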
# * = called active by the depositor; i = inactive; ? = inconclusive; . = no result shown; [ ] = another dose, or the depositor's remark. The full list was thinned out, with hits kept by preference. Unless noted, the call rests on the fitted dose curve; in most records, active means well fitted curve in the direction sought with a large enough effect; inconclusive means small, poorly fitted or top-dose-only effect, or another doubt; inactive means no such curve, though single readings can be large; an effect the other way counts as inactive or inconclusive. Unless noted, on the % scale 0 is the no-effect control and ±100 the full control effect.
SMILES,TDP1 cell CPT,DT40 TDP1 no CPT,ALOX12 inh,IL-1B inflam inh,HT1080-NT tox,HT1080 IDH1KD tx
O=C(Cc1ccccc1)N1CCCC(c2nn(-c3ccc(Cl)cc3)c(=O)[nH]2)C1 (stereo not given),.,.,31.6µM*,.,.,.
CCCCOc1ccccc1NC(=O)Cn1c(-c2cncs2)nc2ccccc21,23.1µM*,?,-2.3%,.,.,.
S=C(NCc1ccccc1)Nc1ccncc1,10.3µM*,?,-36.2%,37.8,-9.3%,-15.2%
CC1CCc2onc(C(=O)NCc3ccco3)c2C1 (stereo not given),?,?,20.5%,3.0,18.4µM*,13µM*
CC[C@]12c3[nH]c4ccc(Cl)cc4c3CCN1C(=O)[C@@H](CC(=O)NCc1ccco1)C[C@@H]2C(=O)N1CCN(C(=O)c2ccco2)CC1,16.4µM*,20.6µM*,-19.5%,10.0,0.1%,-1.7%
O=C1CC(SC(=Nc2ccccc2)Nc2ccccc2)C(=O)N1c1cccc(Cl)c1 (stereo not given),?,18.4µM*,-10.1%,-6.2,?,23.1µM*
CCCCCCCCN1C(=O)[C@H](CC(=O)NCCCCc2ccccc2)C[C@@]2(C(=O)OC)CC(C)(C)CC=C12,16.4µM*,20.6µM*,-5.1%,15.7,-13.5%,?
Cc1ccc(OCc2cc(C(=O)N3CCCC(O)C3)no2)cn1 (stereo not given),1.4%,0.3%,6.8%,24.1,3.2%,19.8%
O=C1CCC[C@@H]2C[C@@]3(C[C@@H]4CCN1[C@H]24)Nc1ccccc1NC3=NC1CCCCC1,-25.6%,-24.7%,.,.,.,.
O=C1CCN(C(=O)/C=C/c2cc(Br)ccc2F)CC1,.,.,14.1%,.,.,.
Cc1c(C(=O)N2CCC3(CC2)CC(=O)c2ccccc2O3)cccc1[N+](=O)[O-],18.4µM*,23.1µM*,-36.7%,32.7,0.0%,-0.1%
CCn1cc(CN2CCCN(S(C)(=O)=O)C(c3ccccc3)CC(=O)NCC2)c(C)n1 (stereo not given),.,.,32.0%,.,.,.
Cc1cc(C)cc(CN2CCOc3ccc(CN4CCC(O)(c5cccnc5)CC4)cc3C2)c1,-2.0%[9.04 µM],?,7.9%,.,.,.
COc1ccccc1N(C(=O)c1snc(C(N)=O)c1N)C(C(=O)NCc1ccccc1)c1ccc(C)o1 (stereo not given),?,?,-23.7%,-72.9*,-8.6%,-12.4%
CCCC(=O)NC(c1ccc(OC)cc1)c1ccc2cccnc2c1O (stereo not given),2.31µM*,2.59µM*,-16.9%,105.6,-27.6%,?
CC(=O)Nc1ccc2c(c1)[nH]c(=O)c1ccccc12,0.82µM*,?,-5.4%,-13.9,4.8%,-0.5%
CCc1n[nH]c(CC2CCN(C(=O)Cc3c[nH]c4ccccc34)CC2)n1,.,.,0.8%,.,.,.
C[C@H](NS(=O)(=O)OCC(Cl)(Cl)Cl)C1CC1c1ccccc1 (stereo not given in full),-19.6%,-22.7%,-21.4%,1.4,-3.2%,-2.9%
Cc1ccc(NC(=O)c2cncc(Br)c2)cc1S(=O)(=O)N(C)C,?,14.6µM*,-6.3%,-5.6,5.5%,-0.8%
O=C(c1ccco1)N1CC2(CC(c3ccc(Cl)cc3)=NO2)CN1Cc1ccc(Br)cc1 (stereo not given),20.6µM*,?,?,-17.4,5.8%,8.7%
O=C(CCc1ccccc1)NNC(=O)c1cc(Cl)ccc1O,?,23.1µM*,?,73.9,-24.6%,?
N#CCCN1CCN(C(C(=O)O)c2cn(CC(=O)O)c3cc(F)ccc23)CC1 (stereo not given),.,.,1.4%,.,.,.
COc1ccc(C(=O)c2nc3c(n2O)CCCC3)cc1OC,9.2%,11.8%,8.91µM*,15.8,15.6%,8.3%
CCOCC(=O)NC1CCN(c2cnn(CC)c(=O)c2)CC1,.,.,26.1%,.,.,.
Cc1ccc(C(C)C)c(OCc2nc(-c3nonc3N)no2)c1,16.4µM*,7.31µM*,-6.3%,?,-6.8%,-27.7%
SMILES,TDP1 cell CPT,DT40 TDP1 no CPT,ALOX12 inh,IL-1B inflam inh,HT1080-NT tox,HT1080 IDH1KD tx
Nc1nnc(SCC(=O)Nc2sc3c(c2C(=O)c2ccccc2)CCCC3)s1,?,16.4µM*,-18.5%,-2.5,-2.4%,-22.2%
O=C(Nc1ncccc1O)c1ccc2ccccc2c1,-14.2%,1.6%,.,46.6,-1.8%,-11.1%
Cc1ncoc1C(=O)N1CCN(C(=O)N2CC3CC(C2)[C@H]2CCCC(=O)N2C3)CC1 (stereo not given in full),.,.,36.2%,.,.,.
COc1ccc(OC)c(-n2c(-c3cccc(C)c3)n[nH]c2=S)c1,6.5%,?,35.5µM*,-0.2,-3.2%,-3.4%
CC1CCCC(C)N1C(=O)Cn1nnc(-c2ccc([N+](=O)[O-])cc2)n1 (stereo not given),0.6%,-4.9%,24.3%,14.6,4.3%,1.6%
COc1ccccc1NC(=O)NCc1ccco1,-15.8%,?,11.5%,-67.9*,2.7%,-26.3%
COc1ccc2c(c1)[C@]1(C[C@H](O)CO1)C(=O)N2C,10.1%,3.1%,0.4%,43.4,17.3%,11.7%
CCOCCCNC(=O)Cn1cc2c(n1)-c1c(oc(C(=O)N3CCCC3)c1C)CC2,?,?,?,18.0,0.4%,-2.6%
C(=C\c1nc(N2CCCC2)c2ccccc2n1)/c1ccccc1,?,?,-29.1%,-98.2*,25.9µM*,?
COCCN1Cc2ccc(NCC(C)C)nc2C(C)(C(=O)NC2CC2)C1 (stereo not given),.,.,2.5%[176 µM],.,.,.
CCC1CCCCN1C(=O)CN1CCCN(Cc2ccccc2)S1(=O)=O (stereo not given),.,.,-4.0%,.,.,.
CC(C)(C)C(=O)Nc1nc2c(s1)C[C@@H]1[C@](C)(CO)[C@H](O)CC[C@@]1(C)[C@@H]2CC(=O)Nc1cccc(O)c1,.,.,22.8%,.,.,.
Cc1ccc(S(=O)(=O)N2CCCc3cc(NC(=O)c4ccc(Cl)cc4)ccc32)cc1,?,?,4.5%,.,.,.
CCCNC(=O)NCC1Cn2cccc2CN1Cc1ccccc1 (stereo not given),.,.,301.9%,.,.,.
N#Cc1cccc(NC(=O)N2CC3(CCN(C(=O)c4ccco4)CC3)C2)c1,-3.0%,-12.2%,2.1%[57.4 µM],.,.,.
CCc1ccc(NC(=O)CSC2=Nc3ccccc3C3=NC(CC(=O)NCc4ccccc4)C(=O)N23)cc1 (stereo not given),-8.1%,-0.4%,-25.7%,.,.,.
